The list is not random: actives were taken first. Their share in the collection is about 2.8%.
CtBP-E1A inh: blocks the CtBP interaction with E1A; 0.49% of 340,000 active; AlphaScreen GST-E1A/His-CtBP binding, 1536-well; hits give low values; activity change, % (concentration not given with the values); in the data active means activity change below about -65%; inconclusive means mostly about -30% to -63%
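GST-E1A and His-tagged CtBP (125 nM each as 5X stock) were preincubated with pin-transferred compound for 2 h at 37 °C in the dark, then glutathione donor and nickel acceptor beads were added for 1 h before AlphaScreen reading.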
Six1-Eya2 blk: inhibitors of human Six1/Eya2 interaction; 0.56% of 360,000 active; AlphaScreen GST-Six1/His-Eya2 binding, biochemical; hits give low values; activity change, % (concentration not given with the values); AID 651725; Q15475+O00167; in the data active means activity change below about -65%; inconclusive means mostly about -30% to -63%
Target sequence (O00167 whole entry, looked up): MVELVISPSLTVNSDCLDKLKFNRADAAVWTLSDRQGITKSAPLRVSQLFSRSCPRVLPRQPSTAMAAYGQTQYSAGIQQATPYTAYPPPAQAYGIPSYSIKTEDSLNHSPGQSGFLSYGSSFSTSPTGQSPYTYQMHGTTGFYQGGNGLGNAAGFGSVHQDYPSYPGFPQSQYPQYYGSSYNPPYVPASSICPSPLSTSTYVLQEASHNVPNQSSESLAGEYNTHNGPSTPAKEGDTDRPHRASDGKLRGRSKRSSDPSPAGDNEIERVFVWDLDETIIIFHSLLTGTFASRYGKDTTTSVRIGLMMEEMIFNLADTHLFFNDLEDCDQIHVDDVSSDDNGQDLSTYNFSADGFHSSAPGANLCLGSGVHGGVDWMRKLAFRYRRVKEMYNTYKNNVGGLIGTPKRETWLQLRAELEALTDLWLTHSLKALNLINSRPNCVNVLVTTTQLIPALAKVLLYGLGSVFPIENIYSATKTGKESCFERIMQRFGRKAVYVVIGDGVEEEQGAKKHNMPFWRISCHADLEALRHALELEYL
Target sequence (Q15475 whole entry, looked up): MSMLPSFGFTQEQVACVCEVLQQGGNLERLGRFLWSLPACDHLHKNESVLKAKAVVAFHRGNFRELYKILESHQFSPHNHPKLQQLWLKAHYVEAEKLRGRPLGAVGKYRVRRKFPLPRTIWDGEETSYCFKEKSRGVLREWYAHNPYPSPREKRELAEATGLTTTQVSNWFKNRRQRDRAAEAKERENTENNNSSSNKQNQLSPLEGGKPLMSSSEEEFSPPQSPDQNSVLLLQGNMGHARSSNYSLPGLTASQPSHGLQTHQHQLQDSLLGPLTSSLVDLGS
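Six1/Eya2 binding was read as AlphaScreen signal after compounds were pinned into GST-Six1 plus His-tagged Eya2 (5X stock 250/500 nM) in pH 8.0 Tris/NaCl/TCEP buffer, beads added, then incubated 1 h, 37 C, dark.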
ATXN2 expr inh: ATXN2 expression inhibition | HEK-293 ATXN2-luciferase reporter, luminescence, 24 h | Potency, µM (highest dose often 57 µM), hits mostly inhibitors | 0.72% of 360,000 active | AID 1745845; further: nearly all actives have a fitted effect of over 55% in size
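ATXN2-luciferase reporter cells (luciferase flanked by upstream and downstream ATXN2 gene portions) were treated 24 h at 37 °C with compounds at up to 57 uM. SteadyGlo luminescence gave expression; GF-AFC fluorescence gave viability.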
HepG2 viability: counter-screen for TGF-b inhibitors: cytotoxicity in HepG2 cells; HepG2 CAGA-GFP viability, ATP luminescence, 18 h; Potency, µM (series often up to 46.1 µM), actives largely listed as cytotoxic; 0.76% of 410,000 active; AID 588856
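HepG2 CAGA-GFP cells (1000/well, DMEM with 1% FBS) received compound, then TGF-beta at 500 pg/mL final, and were incubated 18 hours at 37 degrees C. Viability was read by CellTiter-Glo luminescence. Media-only wells were set as complete cell-killing and DMSO as no toxicity.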
TGFb inhibitor: blocks TGF-b signaling; HepG2 CAGA-GFP TGF-b/SMAD3 reporter, GFP fluorescence, 18 h; TGF-beta stimulated, 500 pg/mL final; Potency, µM (titrated, usually from 46.1 µM), hits mostly inhibitors; 1.2% of 410,000 active; AID 588855; further: nearly all actives have a fitted effect of over 65% in size
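Per well, imaged GFP fluorescence of HEPG2 CAGA-GFP cells gives the signal; cells get compound, then TGF-beta (500 pg/mL final), 18 h at 37 degrees C; %Activity versus -TGF-beta and +DMSO controls.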
S2 tox: reduces viability in counter-screen for ATXN expression inhibitors | AID 651635 | S2 cells (HEK-293 line with an ATXN2-luciferase reporter) viability, CellTiter-Fluor protease fluorescence, 24 h | Potency, µM (series often up to 56.7 µM), actives largely listed as cytotoxic | 0.49% of 400,000 active; further: nearly all actives have a fitted effect of over 40% in size
Each line names hits and unclear results; the compound was inactive in the other large screens. Unless noted, the call rests on the fitted dose curve; in most records, active means well fitted curve in the direction sought with a large enough effect; inconclusive means small, poorly fitted or top-dose-only effect, or another doubt; inactive means no such curve, though single readings can be large; an effect the other way counts as inactive or inconclusive.

CCOc1ccc(-c2n[nH]c3c2C(c2cccs2)N(c2ccc(Br)cc2)C3=O)cc1 (configuration not stated)	TGFb inhibitor 6.3µM (no result: CtBP-E1A inh, Six1-Eya2 blk, ATXN2 expr inh, S2 tox)
S=C(NCc1ccccn1)Nc1ccc(Cl)c(Cl)c1	TGFb inhibitor inconclusive
C[N+]1(C)CC[C@@H](OC(=O)[C@@](O)(c2ccccc2)C2CCCC2)C1	none (no result: CtBP-E1A inh, Six1-Eya2 blk, ATXN2 expr inh, HepG2 viability, TGFb inhibitor)
COc1ccc(-c2cn3nc(N4CCCC(C(=O)Nc5ccccc5F)C4)sc3n2)cc1 (configuration not stated)	TGFb inhibitor inconclusive (no result: CtBP-E1A inh, Six1-Eya2 blk, ATXN2 expr inh, S2 tox)
CCc1ccc(NC(=O)C2CCN(S(=O)(=O)c3ccc4c(c3)CC(C)N4C(C)=O)CC2)cc1 (configuration not stated)	ATXN2 expr inh 13µM, TGFb inhibitor inconclusive, S2 tox inconclusive
Cc1ccc(CNC(=O)c2c(C)cc(=O)oc2C)cc1	none
COc1ccc(S[C@@H](CCN2CC[C@H](C)CCC2=O)c2ccccc2)cc1	ATXN2 expr inh inconclusive, TGFb inhibitor 15.8µM, S2 tox inconclusive
COCCCNC(=O)CSc1nc2c(sc3ccccc32)c(=O)n1CCCC(=O)NCCOC	none (no result: CtBP-E1A inh, Six1-Eya2 blk, ATXN2 expr inh, S2 tox)
COc1ccccc1C(=O)Nc1cc(-c2cccc(Br)c2)nn1-c1ccccc1	TGFb inhibitor inconclusive (no result: CtBP-E1A inh, Six1-Eya2 blk)
Cc1ccccc1-c1ccc(CN2CCc3nnc(CNC(=O)c4ccccn4)n3CC2)cc1	none (no result: CtBP-E1A inh, Six1-Eya2 blk, ATXN2 expr inh, HepG2 viability, TGFb inhibitor)
N#C/C(=N\Nc1cccc(C(F)(F)F)c1)C(=O)c1ccsc1	TGFb inhibitor 10µM (no result: CtBP-E1A inh, ATXN2 expr inh)
Cn1nc(-c2ccc(Cl)cc2)c2cc(C(=O)NCCCN3CCCC3)sc21	CtBP-E1A inh inconclusive, ATXN2 expr inh 20µM, S2 tox 17.8µM
Nc1ncnc2c1ncn2C1O[C@H](CO)[C@@H](O)[C@@H]1O (some centres not stated)	none
COc1cc(C(CCN2CCOCC2)c2c(OC)cc(OC)c3c(-c4ccccc4)cc(=O)oc23)cc(OC)c1OC (configuration not stated)	HepG2 viability 11.2µM, TGFb inhibitor inconclusive, S2 tox inconclusive
CCCCN1C(C(=O)c2ccccc2)=C(OC(C)=O)c2ccccc2S1(=O)=O	ATXN2 expr inh inconclusive, TGFb inhibitor inconclusive, S2 tox inconclusive (no result: CtBP-E1A inh, Six1-Eya2 blk)
CN(CC(=O)Nc1ccccc1)CC(=O)Nc1ccccc1Cl	none
Oc1ccc(C[C@H]2CNC(=S)N2CC2CCCN2C[C@H](Cc2ccc(O)cc2)N2C[C@H](Cc3ccccc3)N(CCc3ccccc3)C2=S)cc1 (some centres not stated)	ATXN2 expr inh inconclusive, TGFb inhibitor inconclusive
CCCC(=O)NC(c1ccccc1)c1ccc2cccnc2c1O (configuration not stated)	CtBP-E1A inh -91, Six1-Eya2 blk -66, ATXN2 expr inh 14µM, TGFb inhibitor inconclusive
Cc1ccccc1/C=N/NC(=O)Cn1cnc([N+](=O)[O-])n1	none
CCC(Oc1ccccc1)C(=O)Nc1nnc(S(=O)(=O)N(CC)CC)s1 (configuration not stated)	TGFb inhibitor inconclusive (no result: CtBP-E1A inh, Six1-Eya2 blk)
O=C(NCCS(=O)(=O)NCCc1ccccc1)c1ccc2c(c1)OCO2	none
O=C1c2cccc(OCc3ccc(F)cc3)c2CCN1Cc1ccccc1	TGFb inhibitor 17.8µM
COc1ccccc1NC(=O)CN1C(=O)c2cccc3cccc1c23	none (no result: CtBP-E1A inh, Six1-Eya2 blk)
COc1ccccc1CNC(=O)COCc1cc(-c2ccc3c(c2)OCO3)on1	none (no result: CtBP-E1A inh, Six1-Eya2 blk, ATXN2 expr inh, S2 tox)
CCc1ccccc1NC(=O)CN1C(=O)c2ccccc2Sc2ncccc21	none (no result: CtBP-E1A inh, Six1-Eya2 blk)
CCOc1ccc(/C=N/Nc2nc(C)cs2)c(O)c1	CtBP-E1A inh inconclusive, Six1-Eya2 blk -68, TGFb inhibitor inconclusive, S2 tox inconclusive
O=C1c2ccc3c4c(ccc(c24)C(=O)N1CCCCO)C(=O)N(CCCCO)C3=O	ATXN2 expr inh inconclusive, HepG2 viability 3.2µM, TGFb inhibitor 2.5µM, S2 tox inconclusive
CNc1cc(C(=O)O)nc2ccccc12	TGFb inhibitor inconclusive (no result: CtBP-E1A inh, Six1-Eya2 blk, ATXN2 expr inh, S2 tox)
CCCCC[C@H](O)/C=C/C1C(=O)C=C[C@H]1C/C=C\CCCC(=O)OC (some centres not stated)	ATXN2 expr inh inconclusive, TGFb inhibitor 22µM (no result: S2 tox)
Cc1ccccc1Nc1nc(N)c2ccccc2n1	HepG2 viability 11.2µM
CCc1cccc(C)c1NC(=O)CCCn1c(C)c2cnn(-c3ccccc3)c(=O)c2c1C	none (no result: CtBP-E1A inh, Six1-Eya2 blk, ATXN2 expr inh, S2 tox)
Nc1nc(Nc2ccccc2)nc2ccccc12	none
Cc1cc(OCCCN2CCC(C(O)(c3ccccc3)c3ccccc3)CC2)ccc1Br	ATXN2 expr inh 32µM, S2 tox 22µM (no result: HepG2 viability, TGFb inhibitor)
C#CCn1c(=NC(=O)c2ccc(S(=O)(=O)N3CCc4ccccc4C3)cc2)sc2cc(S(N)(=O)=O)ccc21	ATXN2 expr inh inconclusive, HepG2 viability 2.8µM, S2 tox 18µM
O=C(CCN1CCCC1Cc1ccccc1)c1ccc2c(c1)OCCO2 (configuration not stated)	ATXN2 expr inh inconclusive, TGFb inhibitor 11µM (no result: S2 tox)
CCOc1ccc(/C=N/Nc2cc(N3CCOCC3)ncn2)c(O)c1	CtBP-E1A inh inconclusive, Six1-Eya2 blk -71, S2 tox inconclusive (no result: ATXN2 expr inh)
CC(=O)NC(C)c1cc(F)c2cccnc2c1O (configuration not stated)	ATXN2 expr inh inconclusive, TGFb inhibitor inconclusive, S2 tox inconclusive (no result: CtBP-E1A inh, Six1-Eya2 blk)
COCCOC(=O)c1c(N)n(CCCN2CCOCC2)c2nc3ccccc3nc12	none (no result: S2 tox)
O=C(NCc1ccccn1)c1ccc(=O)oc1	CtBP-E1A inh -79.3, Six1-Eya2 blk -87.4
CCCC(=O)NC(c1ccc(OC)cc1)c1ccc2cccnc2c1O (configuration not stated)	CtBP-E1A inh -88, Six1-Eya2 blk -90, ATXN2 expr inh 1.9µM, TGFb inhibitor inconclusive (no result: S2 tox)
CC(=O)Nc1cc(C(=O)N2CCN(C(=O)c3ccco3)CC2)cc2ncn(CCc3ccccn3)c12	none (no result: CtBP-E1A inh, Six1-Eya2 blk, ATXN2 expr inh, HepG2 viability, TGFb inhibitor)

Compound activity (PubChem BioAssay)
